Among the data in ChEMBL document CHEMBL1961873, “Compounds: GSK PKIS; Assays: Nanosyn kinase panel” (2012) are inhibition values, retold here.

Molecules are shown by their SMILES.

In test [1] the target is Serine/threonine-protein kinase pim-2 (Homo sapiens) (UniProt Q9P1W9). To be noted: at 1 µM.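 Further: each value is a mean of the inhibition measurements against the kinase.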
Test [2] deals with Serine/threonine-protein kinase pim-3 (Homo sapiens) (UniProt Q86V86). To be noted: at 0.1 µM.
For test [3] the target is unchanged. As to conditions: at 1 µM.
In test [4] the target is T1, MAP kinase-activated protein kinase 5 (Homo sapiens) (UniProt Q8IW41).
T1 sequence (whole entry): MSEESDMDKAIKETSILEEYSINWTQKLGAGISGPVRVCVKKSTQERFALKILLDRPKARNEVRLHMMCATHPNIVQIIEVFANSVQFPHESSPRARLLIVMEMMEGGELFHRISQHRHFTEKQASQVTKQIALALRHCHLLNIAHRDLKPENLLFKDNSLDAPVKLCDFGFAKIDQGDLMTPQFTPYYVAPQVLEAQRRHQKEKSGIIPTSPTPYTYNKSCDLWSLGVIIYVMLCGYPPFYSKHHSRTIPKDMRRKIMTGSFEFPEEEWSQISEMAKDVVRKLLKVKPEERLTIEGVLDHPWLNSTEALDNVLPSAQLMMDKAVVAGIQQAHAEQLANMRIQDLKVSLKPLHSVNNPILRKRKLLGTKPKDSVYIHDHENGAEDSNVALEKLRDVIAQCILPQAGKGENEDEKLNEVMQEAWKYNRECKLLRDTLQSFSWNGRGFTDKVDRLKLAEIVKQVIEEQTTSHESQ
As to conditions: at 0.1 µM.

For test [5], the target named is T1, MAP kinase-activated protein kinase 5 (Homo sapiens). As to conditions: at 1 µM.
For test [6], the target named is Serine/threonine-protein kinase SIK1 (Homo sapiens) (UniProt P57059). To be noted: at 0.1 µM.
The target is the same in test [7]. To be noted: at 1 µM.
The target in test [8] is Serine/threonine-protein kinase SIK2 (Homo sapiens) (UniProt Q9H0K1). As to conditions: at 0.1 µM.
Test [9] has the same target. As to conditions: at 1 µM.
Test [10] addresses T2, Serine/threonine-protein kinase TBK1 (Homo sapiens) (UniProt Q9UHD2).
T2 sequence (whole entry): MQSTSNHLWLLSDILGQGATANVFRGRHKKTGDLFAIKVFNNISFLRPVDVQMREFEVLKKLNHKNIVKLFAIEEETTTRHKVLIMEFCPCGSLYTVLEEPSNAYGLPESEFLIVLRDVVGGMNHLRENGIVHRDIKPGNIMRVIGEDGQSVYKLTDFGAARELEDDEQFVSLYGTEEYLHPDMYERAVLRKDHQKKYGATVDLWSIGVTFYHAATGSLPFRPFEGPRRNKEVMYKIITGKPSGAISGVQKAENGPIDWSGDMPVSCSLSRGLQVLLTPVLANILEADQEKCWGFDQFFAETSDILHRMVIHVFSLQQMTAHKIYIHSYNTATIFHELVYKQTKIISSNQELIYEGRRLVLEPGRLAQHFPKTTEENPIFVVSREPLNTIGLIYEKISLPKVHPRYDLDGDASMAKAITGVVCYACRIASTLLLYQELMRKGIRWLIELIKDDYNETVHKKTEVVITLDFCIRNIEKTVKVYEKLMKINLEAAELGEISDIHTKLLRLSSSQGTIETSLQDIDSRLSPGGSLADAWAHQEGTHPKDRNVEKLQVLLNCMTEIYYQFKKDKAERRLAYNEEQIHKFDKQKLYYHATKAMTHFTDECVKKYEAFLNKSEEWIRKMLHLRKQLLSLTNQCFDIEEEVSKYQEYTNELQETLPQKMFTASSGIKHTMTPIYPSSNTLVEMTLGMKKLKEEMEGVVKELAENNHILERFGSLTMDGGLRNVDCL
To be noted: at 0.1 µM.

Test [11] addresses T2, Serine/threonine-protein kinase TBK1 (Homo sapiens). To be noted: at 1 µM.
The target in test [12] is T3, Testis-specific serine/threonine-protein kinase 1 (Homo sapiens) (UniProt Q9BXA7).
T3 sequence (whole entry): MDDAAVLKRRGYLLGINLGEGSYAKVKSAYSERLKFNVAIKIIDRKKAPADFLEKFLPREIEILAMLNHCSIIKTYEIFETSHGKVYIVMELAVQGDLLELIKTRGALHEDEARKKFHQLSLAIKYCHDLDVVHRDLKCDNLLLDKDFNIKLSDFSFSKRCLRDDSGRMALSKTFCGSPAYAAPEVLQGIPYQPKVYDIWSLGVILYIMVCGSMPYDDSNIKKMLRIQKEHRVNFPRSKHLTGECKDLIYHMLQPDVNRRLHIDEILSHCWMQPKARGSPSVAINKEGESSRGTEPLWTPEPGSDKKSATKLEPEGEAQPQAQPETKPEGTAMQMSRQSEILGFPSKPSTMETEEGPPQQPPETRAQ
To be noted: at 0.1 µM.

For test [13], the target named is T3, Testis-specific serine/threonine-protein kinase 1 (Homo sapiens). To be noted: at 1 µM.
Test [14] has as its target T4, Testis-specific serine/threonine-protein kinase 2 (Homo sapiens) (UniProt Q96PF2).
T4 sequence (whole entry): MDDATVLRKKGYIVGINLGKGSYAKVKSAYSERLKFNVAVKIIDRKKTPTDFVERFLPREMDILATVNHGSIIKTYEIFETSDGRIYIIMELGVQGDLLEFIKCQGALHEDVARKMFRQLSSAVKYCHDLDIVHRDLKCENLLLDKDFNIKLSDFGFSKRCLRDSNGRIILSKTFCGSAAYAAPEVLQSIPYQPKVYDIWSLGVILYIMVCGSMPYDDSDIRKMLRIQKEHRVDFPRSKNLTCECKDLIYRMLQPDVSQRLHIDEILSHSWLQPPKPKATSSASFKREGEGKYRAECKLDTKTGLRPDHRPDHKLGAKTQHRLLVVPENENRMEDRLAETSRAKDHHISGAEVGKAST
To be noted: at 0.1 µM.

The target of test [15] is T4, Testis-specific serine/threonine-protein kinase 2 (Homo sapiens). As to conditions: at 1 µM.
For test [16], the target named is Casein kinase I isoform alpha (Homo sapiens) (UniProt P48729). As to conditions: at 0.1 µM.
Test [17] shares this target. As to conditions: at 1 µM.
Test [18] deals with Casein kinase I isoform gamma-1 (Homo sapiens) (UniProt Q9HCP0). To be noted: at 0.1 µM.
The target is the same in test [19]. To be noted: at 1 µM.
For test [20], the target named is Casein kinase I isoform gamma-2 (Homo sapiens) (UniProt P78368). As to conditions: at 0.1 µM.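 Further: values are mean inhibition figures reported as part of the GSK PKIS dataset.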
Sequence of Casein kinase I isoform gamma-2 (Homo sapiens) (P78368 whole entry, looked up, canonical isoform): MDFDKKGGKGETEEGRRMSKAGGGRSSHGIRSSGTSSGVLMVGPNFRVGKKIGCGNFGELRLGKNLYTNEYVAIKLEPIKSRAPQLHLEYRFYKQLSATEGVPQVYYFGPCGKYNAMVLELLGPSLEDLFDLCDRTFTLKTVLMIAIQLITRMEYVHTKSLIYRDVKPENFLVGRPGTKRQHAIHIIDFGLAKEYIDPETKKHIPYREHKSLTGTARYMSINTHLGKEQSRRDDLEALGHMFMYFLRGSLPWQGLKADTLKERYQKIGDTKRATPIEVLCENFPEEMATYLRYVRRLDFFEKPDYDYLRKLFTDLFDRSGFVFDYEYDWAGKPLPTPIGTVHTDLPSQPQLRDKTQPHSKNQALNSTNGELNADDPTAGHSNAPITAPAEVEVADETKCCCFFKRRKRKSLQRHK

Sequence of Casein kinase I isoform alpha (Homo sapiens) (P48729 2-337 limits assumed): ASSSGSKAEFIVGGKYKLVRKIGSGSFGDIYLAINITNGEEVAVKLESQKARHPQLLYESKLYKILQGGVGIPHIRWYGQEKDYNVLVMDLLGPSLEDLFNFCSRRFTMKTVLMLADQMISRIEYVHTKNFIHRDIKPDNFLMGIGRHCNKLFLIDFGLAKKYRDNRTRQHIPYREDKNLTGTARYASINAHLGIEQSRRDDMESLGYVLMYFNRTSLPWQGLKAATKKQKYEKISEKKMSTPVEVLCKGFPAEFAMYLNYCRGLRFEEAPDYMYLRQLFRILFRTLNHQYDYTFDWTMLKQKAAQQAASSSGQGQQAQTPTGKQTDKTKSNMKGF
Sequence of Serine/threonine-protein kinase pim-2 (Homo sapiens) (Q9P1W9 whole entry, looked up): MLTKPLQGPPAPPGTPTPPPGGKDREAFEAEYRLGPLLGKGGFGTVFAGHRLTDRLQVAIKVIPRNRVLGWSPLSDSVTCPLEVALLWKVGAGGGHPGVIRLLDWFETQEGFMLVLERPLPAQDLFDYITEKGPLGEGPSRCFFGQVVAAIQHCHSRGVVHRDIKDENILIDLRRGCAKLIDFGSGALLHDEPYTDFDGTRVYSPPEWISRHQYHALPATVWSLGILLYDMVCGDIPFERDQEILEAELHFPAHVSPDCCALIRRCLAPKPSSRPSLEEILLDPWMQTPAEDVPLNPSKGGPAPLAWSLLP
Sequence of Serine/threonine-protein kinase SIK1 (Homo sapiens) (P57059 whole entry): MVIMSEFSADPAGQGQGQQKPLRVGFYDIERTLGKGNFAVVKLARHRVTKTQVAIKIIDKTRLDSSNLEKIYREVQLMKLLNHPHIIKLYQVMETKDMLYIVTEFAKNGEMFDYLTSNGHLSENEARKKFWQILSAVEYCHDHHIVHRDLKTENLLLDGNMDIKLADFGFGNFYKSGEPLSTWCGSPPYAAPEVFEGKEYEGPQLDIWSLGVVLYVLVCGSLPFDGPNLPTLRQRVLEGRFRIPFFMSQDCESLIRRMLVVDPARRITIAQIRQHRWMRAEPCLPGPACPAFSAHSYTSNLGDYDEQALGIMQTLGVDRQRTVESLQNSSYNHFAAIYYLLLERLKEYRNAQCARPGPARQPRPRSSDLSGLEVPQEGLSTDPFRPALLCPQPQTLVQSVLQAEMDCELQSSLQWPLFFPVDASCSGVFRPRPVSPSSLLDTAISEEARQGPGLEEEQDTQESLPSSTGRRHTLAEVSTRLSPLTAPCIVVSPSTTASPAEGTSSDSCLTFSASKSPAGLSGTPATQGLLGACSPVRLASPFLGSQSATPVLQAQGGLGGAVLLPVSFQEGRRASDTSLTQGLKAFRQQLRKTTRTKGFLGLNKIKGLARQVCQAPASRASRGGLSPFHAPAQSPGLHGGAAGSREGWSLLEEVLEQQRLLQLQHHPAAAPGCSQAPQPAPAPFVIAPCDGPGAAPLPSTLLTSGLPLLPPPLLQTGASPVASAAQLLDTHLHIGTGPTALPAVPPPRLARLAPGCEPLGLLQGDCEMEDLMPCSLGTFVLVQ
Sequence of Casein kinase I isoform gamma-1 (Homo sapiens) (Q9HCP0 whole entry, looked up, canonical isoform): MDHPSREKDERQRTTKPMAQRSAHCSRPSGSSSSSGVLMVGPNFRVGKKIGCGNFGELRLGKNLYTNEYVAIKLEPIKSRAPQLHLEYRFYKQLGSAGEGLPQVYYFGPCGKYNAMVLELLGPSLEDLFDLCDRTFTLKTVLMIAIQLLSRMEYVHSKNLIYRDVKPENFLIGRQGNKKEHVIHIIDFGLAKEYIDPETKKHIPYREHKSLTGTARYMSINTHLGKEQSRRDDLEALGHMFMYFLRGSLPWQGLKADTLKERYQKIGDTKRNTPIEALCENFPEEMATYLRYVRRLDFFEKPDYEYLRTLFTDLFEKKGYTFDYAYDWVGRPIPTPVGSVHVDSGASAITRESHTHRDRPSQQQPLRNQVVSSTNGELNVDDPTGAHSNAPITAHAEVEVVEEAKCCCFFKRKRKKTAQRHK
Sequence of Serine/threonine-protein kinase SIK2 (Homo sapiens) (Q9H0K1 whole entry, looked up): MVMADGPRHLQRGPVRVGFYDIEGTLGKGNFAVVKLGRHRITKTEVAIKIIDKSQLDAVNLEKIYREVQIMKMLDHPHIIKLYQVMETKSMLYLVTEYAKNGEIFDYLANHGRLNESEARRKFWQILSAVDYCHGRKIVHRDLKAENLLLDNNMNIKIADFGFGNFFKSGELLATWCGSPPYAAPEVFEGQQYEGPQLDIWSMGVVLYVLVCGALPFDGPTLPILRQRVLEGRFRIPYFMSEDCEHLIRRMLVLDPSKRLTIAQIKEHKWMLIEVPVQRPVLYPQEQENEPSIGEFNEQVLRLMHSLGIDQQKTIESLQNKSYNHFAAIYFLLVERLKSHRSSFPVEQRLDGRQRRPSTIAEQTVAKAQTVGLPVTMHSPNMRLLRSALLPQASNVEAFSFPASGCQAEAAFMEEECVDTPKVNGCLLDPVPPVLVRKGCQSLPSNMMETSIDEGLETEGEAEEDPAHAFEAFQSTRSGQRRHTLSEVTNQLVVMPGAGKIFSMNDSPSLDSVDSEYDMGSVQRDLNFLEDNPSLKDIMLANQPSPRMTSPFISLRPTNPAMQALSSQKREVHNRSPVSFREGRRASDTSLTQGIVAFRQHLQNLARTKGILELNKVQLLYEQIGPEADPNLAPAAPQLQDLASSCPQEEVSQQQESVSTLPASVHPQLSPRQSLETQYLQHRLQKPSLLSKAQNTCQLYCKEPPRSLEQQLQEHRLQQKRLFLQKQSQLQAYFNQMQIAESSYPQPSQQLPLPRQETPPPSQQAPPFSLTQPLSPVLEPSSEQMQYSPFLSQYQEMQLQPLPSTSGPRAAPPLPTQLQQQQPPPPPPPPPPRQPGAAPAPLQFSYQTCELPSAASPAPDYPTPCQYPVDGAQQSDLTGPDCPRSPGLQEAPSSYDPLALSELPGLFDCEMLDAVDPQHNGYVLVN

A word on the inhibition: it is the change of the read-out against control, counted positive when it falls. In the case of `COC(=O)Nc1nc2ccc(Oc3ccc(NC(=O)Nc4cccc(Cl)c4)cc3)cc2[nH]1`, the inhibition in [1] is -1.04%; in test [2], -0.85%; in test [3], -1.87%; in test [4] it was 0.18%; in test [5], -0.5%; in test [6], 1.1%. Moreover, the inhibition in test [7] was 4.14%; in test [8], 0.4%; in [9] it was 1.86%; in test [10], 1.34%; in test [11], -2.2%; in test [12], 2.29%. Further, the inhibition in test [13] was 0.67%; in test [14] it was -0.06%; in [15] it was -0.21%; in [16], 0.11%; in test [17], 0.94%; in test [18], 0.68%. Besides, the inhibition in [19] came to 1.34%; in [20] it was 0.75%.

For the compound `COc1ccc(-c2nn3ncccc3c2-c2ccnc(Nc3ccc4c(c3)OCCO4)n2)cc1`, the inhibition in test [1] was 1.11%; in test [2], 0.26%; in test [3], 2.15%; in test [4], 0.05%; in test [5], -0.76%; in [6] it was 1.35%. Moreover, the inhibition in test [7] was 12.5%; in test [8], -0.55%; in [9], 6.1%; in test [10] it was -0.73%; in [11], 1.43%; in test [12], -0.54%. For the same compound, the inhibition in test [13] was -0.16%; in [14], 1.42%; in [15], -0.78%; in test [16], 0%; in test [17], 3.14%; in test [18], 1.16%. Besides, the inhibition in test [19] worked out at 3.57%; in test [20], 1.93%.

Regarding `CCCN(CCS(C)(=O)=O)Cc1ccc(-c2ccc3ncnc(Nc4ccc(OCc5cccc(F)c5)c(Cl)c4)c3c2)o1`, the inhibition is 0.55% in [1]; 0.79% in test [2]; 1.71% in test [3]; 0.4% in test [4]; 0.36% in test [5]; 5.69% in test [6]. Besides, the inhibition in test [7] came out at 6.39%; in test [8], 4.14%; in [9] it was 7.64%; in test [10], 2.46%; in test [11], 5.16%; in test [12], 2.58%. The inhibition in [13] worked out at 1.44%; in [14] it was 0.97%; in test [15], 0.36%; in test [16], 1.49%; in test [17] it was 3.77%; in test [18], 1.24%. In addition, the inhibition in [19] came to 1.53%; in [20] it was 0.76%.

Consider `CNC(=O)c1cc(-c2ccc(F)cc2)cc(-c2ccc(S(=O)(=O)N3CCCC3)cc2)c1N`, for which the inhibition is 0.43% in test [1]; -1.52% in test [2]; -0.11% in test [3]; 0.53% in test [4]; 0.97% in test [5]; 6.18% in test [6]. Moreover, the inhibition came to 6.6% in test [7]; 3.18% in test [8]; 5.07% in [9]; 0.38% in test [10]; 1.13% in [11]; 2.57% in test [12]. Besides, the inhibition in test [13] turned out to be 3.21%; in test [14], 1.51%; in test [15], 1.66%; in [16], 2.27%; in [17], 3.11%; in [18], 2.3%. In addition, the inhibition in [19] was determined as 2.21%; in test [20], 2.4%.

`Clc1ccc(-c2nn3ncccc3c2-c2ccnc(Nc3ccccc3)n2)cc1`: the inhibition is 0.51% in [1]; 3.12% in [2]; 0.33% in test [3]; 0.57% in [4]; -0.73% in test [5]; 3.67% in [6]. Also, the inhibition in [7] was 13.6%; in test [8] it was -1.6%; in test [9], 13.9%; in [10] it was 1.29%; in test [11], 2.57%; in test [12], 0.84%. In addition, the inhibition in test [13] was 0.18%; in [14] it was 2.19%; in [15], -0.46%; in [16] it was 5.52%; in [17] it was 39.6%; in test [18] it was 3.83%. Also, the inhibition in test [19] is 1.87%; in [20] it was 0.23%.

Consider `c1ccc(-c2nc3n(c2-c2ccc4c(c2)OCO4)CCC3)nc1`, for which the inhibition in [1] came to 0.83%; in [2], 0.35%; in [3] it was 1.07%; in [4], 0.81%; in test [5], 0.42%; in test [6], 2.02%. The inhibition in [7] came to 4.54%; in test [8], 0.11%; in [9], 3.1%; in test [10] it was 1%; in [11] it was 2.71%; in test [12], 0.83%. In addition, the inhibition in test [13] was -0.01%; in [14], 0.79%; in test [15], 0.57%; in test [16], 22.2%; in [17], 60.1%; in test [18], 1.06%. Besides, the inhibition in test [19] turned out to be 2.79%; in test [20] it was 1.64%.
